Potency and affinity values are given separately. Unmarked numbers belong to inactive results.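 The calls were made as follows: active = falling viability curve whose half-maximal potency lies within twice the top valid tested dose; inconclusive = flat curve with moderate signal loss, or unreliable curve fit; inactive = the rest.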

The assay in a line: ATP-based viability loss in HeLa cells – cell-based, CellTiter-Glo luminescence, dry powder, set 2, cytotoxicity control, dose response (AID 720593). The conditions noted are these: 72 h; series mostly up to 26 µM; activity change, negative = cytotoxicity: at the top concentration. On the technique in general: In ATP-based viability assays light output follows the ATP content of the culture.
On to `Cc1cccc(NC(=O)CSc2ccc(-c3ccccn3)nn2)c1C`, for which the “activity change, negative = cytotoxicity” value was -4.71%.

For the compound `Cc1ccc(C(=O)Nc2nc(-c3ccccc3)cs2)o1`, the “activity change, negative = cytotoxicity” value was -0.187%.

With `Cc1ccc(C(=O)Nc2nc(-c3ccccn3)cs2)cc1S(=O)(=O)N1CCOCC1`, the “activity change, negative = cytotoxicity” value was -20.5%.

`CC1CCN(S(=O)(=O)c2ccc(C(=O)Nc3nnc(-c4cccs4)o3)cc2)CC1`: the “activity change, negative = cytotoxicity” value is -2.78%.

Take `CC1CCN(S(=O)(=O)c2ccc(C(=O)Nc3nnc(-c4ccno4)o3)cc2)CC1`: the “activity change, negative = cytotoxicity” value is 1.92%.

`Cc1nnc(NC(=O)c2ccc(S(=O)(=O)N3CCCCC3)cc2)o1`: the “activity change, negative = cytotoxicity” value is -7.03%.

Turning to `O=C(Nc1nc(-c2ccncc2)cs1)c1ccco1`, the “activity change, negative = cytotoxicity” value was -8.49%.

As to `CC1CCN(S(=O)(=O)c2ccc(C(=O)Nc3nnc(-c4ccccc4)o3)cc2)CC1`, the “activity change, negative = cytotoxicity” value was -4.04%.

With `CC(C)Cc1nnc(NC(=O)c2cccc(S(=O)(=O)N3CCOCC3)c2)s1`, the “activity change, negative = cytotoxicity” value was 3.1%.

Regarding `CC1CCCN(S(=O)(=O)c2ccc(C(=O)Nc3nnc(C4=COCCO4)o3)cc2)C1` (configuration not stated), the “activity change, negative = cytotoxicity” value is -11.9%.

Take `O=C(CSc1ccc(-c2ccccn2)nn1)Nc1nccs1`: the “activity change, negative = cytotoxicity” value is 14.7%.

Regarding `COC(=O)Cc1cc(=O)n(-c2nc3ccccc3[nH]2)[nH]1`, the “activity change, negative = cytotoxicity” value was -4.65%.

In the case of `CC1CCN(S(=O)(=O)c2ccc(C(=O)Nc3nnc(C4=COCCO4)o3)cc2)CC1`, the “activity change, negative = cytotoxicity” value was -9.8%.

Consider `O=C(Nc1nnc(C2=COCCO2)o1)c1ccc(S(=O)(=O)N2CCCCC2)cc1`, for which the “activity change, negative = cytotoxicity” value is 4.4%.

As for `O=C(CSc1ccc(-c2ccccn2)nn1)NC1CCCCC1`, the “activity change, negative = cytotoxicity” value was -4.79%.

As to `CC1CC(C)CN(S(=O)(=O)c2ccc(C(=O)Nc3nnc(C4=COCCO4)o3)cc2)C1` (configuration not stated), the “activity change, negative = cytotoxicity” value was -4.18%.

With `FC(F)(F)c1cc(-c2nn[nH]n2)cc(C(F)(F)F)c1`, the “activity change, negative = cytotoxicity” value is -1.54%.

The values are drawn from PubChem BioAssay AID720593 (Broad Institute, 2013).
